From PubChem BioAssay
mIDH1 inhibitor: blocks human mutant IDH1 R132H enzyme | IDH1-R132H enzyme, NADPH consumption, diaphorase/resazurin fluorescence | Potency, µM (titrated, usually from 76.6 µM), for the others: at the top dose activity change, negative = inhibition, usual class: inhibitors | actives 0.093% (n = 390,000) | O75874 | AID 602179; also: potency is read from the fitted curve at half-maximal effect; % is scaled to controls: 0 for no effect and ±100 for the full control effect; nearly all actives have a fitted effect of over 65% in size
Target sequence (O75874 whole entry R132H, stated change not applied): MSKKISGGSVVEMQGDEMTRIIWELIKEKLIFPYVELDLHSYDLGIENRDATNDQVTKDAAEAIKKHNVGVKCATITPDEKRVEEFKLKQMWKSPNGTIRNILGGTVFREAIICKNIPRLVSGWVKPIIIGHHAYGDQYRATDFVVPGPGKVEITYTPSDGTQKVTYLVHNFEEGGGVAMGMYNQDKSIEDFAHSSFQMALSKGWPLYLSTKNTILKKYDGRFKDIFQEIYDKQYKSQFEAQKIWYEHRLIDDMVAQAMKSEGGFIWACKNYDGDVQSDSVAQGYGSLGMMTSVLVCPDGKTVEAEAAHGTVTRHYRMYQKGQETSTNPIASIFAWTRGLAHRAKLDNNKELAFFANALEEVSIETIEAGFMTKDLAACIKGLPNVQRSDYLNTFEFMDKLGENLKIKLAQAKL
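IDH1-R132H (0.5 ug/mL) preincubated 30 min with compound, then NADPH (0.016 mM) and alpha-KG (2 mM) added; 80 min at RT, pH 7.5. Remaining NADPH coupled via diaphorase/resazurin to fluorescence (540/590 nm); concentration-response curves normalized to no-enzyme control.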
ASM inhibitor: inhibitors of human secretory acid sphingomyelinase. AID 504937. actives 0.006% (n = 340,000). placental ASM, HMU-PC fluorogenic substrate, 60 min. Potency, µM (titrated, usually from 57.5 µM), for inactives: at the highest dose activity change, negative = inhibition, most hits filed as inhibitors; also: potency is read from the fitted curve at half-maximal effect
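Fluorescence read-out (Ex 386 nm, Em 447 nm) after stopping the reaction at pH 10. Enzyme: ASM from human placenta; substrate HMU-PC0, 9 uM final; 60 min, 37 °C. Compound preincubation 10 min, ambient temperature.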
RGS4 inhibitor: inhibitors of human regulator of G protein signaling 4; P49798; Transcreener GDP fluorescence polarization, RGS4-accelerated GTP hydrolysis; actives 0.039% (n = 390,000); AID 504845; Potency, µM (titrated, usually from 114 µM), inactives show at the top dose activity change, negative = inhibition, actives largely listed as inhibitors; also: potency is read from the fitted curve at half-maximal effect; % is scaled to controls: 0 for no effect and ±100 for the full control effect; nearly all actives have a fitted effect of over 75% in size
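MLSMR compounds (23 nl, pin-transferred) preincubated 10 min at room temperature with a 500nM (2x) first reagent, then RGS4 at 900nM (2x) plus Transcreener GDP mix added; fluorescence polarization (620/688 nm) read before and after 90 min at 30 °C.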
LDHA inh: LDHA (human) enzyme inhibition; P00338; purified LDHA, NADH/diaphorase-resazurin fluorescence; stronger effect = lower value; activity change, % (values are at about 110 or 230 µM); actives 0.15% (n = 480,000); in the data active = activity change below about -30%; inconclusive = mostly about -25% to -30%;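 also: plate controls were DMSO wells for no effect and wells without enzyme for full effect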
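Resorufin fluorescence (ex540/em590), read at 0 and 20 min after diaphorase/resazurin addition, reports the NADH left after a 5 min room-temperature reaction of 2 nM human LDH5 with 0.06 mM NADH and 0.2 mM pyruvate.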
Mito fusion yeast: inhibitors of mitochondrial division or activators of mitochondrial fusion. actives 0.23% (n = 320,000). AID 485298. S. cerevisiae fusion-defective mutant growth rescue, CellTiterGlo 48 h. Potency, µM (titrated, usually from 46.1 µM), inactives show at the highest dose growth rescue (activation), hits mostly activators; also: potency is read from the fitted curve at half-maximal effect; % of control where 0% means no effect; nearly all actives have a fitted effect of over 45% in size
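S. cerevisiae fusion-defective temperature-sensitive mutants (e.g. fzo1-1, mgm1-5) grown 48 h at 37C in YPEG (ethanol/glycerol non-fermentable) medium with 23 nl compound per well; growth rescue read as CellTiterGlo luminescence.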
ClpP mod: qHTS Assay for Activators of ClpP | ATP-dependent Clp protease proteolytic subunit (Bacillus subtilis (strain 168)), P80244 | purified B. subtilis ClpP, FRET peptide cleavage, 20 min | Potency, µM (top dose mostly 57.5 µM), for the others: at the highest dose activity change, negative = active | actives 1.9% (n = 340,000) | AID 651965, 2013; active = well fitted falling curve with a large enough effect; inconclusive = small, poorly fitted or top-dose-only effect; inactive = no such curve, though single readings can be large or run the other way; also: potency is read from the fitted curve at half-maximal effect; the source files actives as falling curves though it sought activators and does not explain the sign; nearly all actives have a fitted effect of over 65% in size
Target sequence (P80244 whole entry, looked up): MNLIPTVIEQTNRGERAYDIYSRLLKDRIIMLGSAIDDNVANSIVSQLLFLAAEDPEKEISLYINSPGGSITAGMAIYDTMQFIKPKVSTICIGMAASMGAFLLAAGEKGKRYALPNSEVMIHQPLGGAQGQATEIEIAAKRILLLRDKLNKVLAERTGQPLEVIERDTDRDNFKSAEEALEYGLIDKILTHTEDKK
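Purified B. subtilis ClpP, 10 microg/mL final in Tris/HCl pH8 with KCl, BSA, glycerol and Tween-20, cleaved an Abz/nitrotyrosine-quenched decapeptide. Fluorescence (ex 320, em 430) was read at 0 and 20 min at room temperature. Delta was normalized to 5.8 microM ADEP and DMSO/no-enzyme controls.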
Starred values were filed as active, the others as inactive; i = inactive; ? = inconclusive; / = not tested or not shown; ! = not confirmed by another sample; [ ] = remark or other dose. The full list was thinned out, with hits kept by preference. Unless noted, calls follow the shape of the dose curve; as a rule, active = well fitted curve in the direction sought with a large enough effect; inconclusive = small, poorly fitted or top-dose-only effect, or another doubt; inactive = no such curve, though single readings can be large; an effect the other way counts as inactive or inconclusive.

SMILES	mIDH1 inhibitor	ASM inhibitor	RGS4 inhibitor	LDHA inh	Mito fusion yeast	ClpP mod
Cc1ccc(OC(C)C(=O)Nc2ccc(S(=O)(=O)Nc3cc(C)on3)cc2)cc1 (stereo not given)	3%	-4%	-7%	-5	-1%	0%
COCCn1c(-c2ccc(Cl)cc2Cl)nc2c(c(=O)c3ccccc3n2C)c1=O	1%	5%	-1%	-3	-1%	14µM*
O=C(NCCN1CCN(S(=O)(=O)c2ccc([N+](=O)[O-])cc2)CC1)C(=O)Nc1ccccc1	-2%	-1%	-11%	-1	-1%	28µM*
O=S(=O)(c1ccc(Br)cc1)c1nnn2c1nc(NCc1cccs1)c1sccc12	-13%	/	-28%	-3	/	28µM*
Clc1ccc2[nH]c3c(NCCCN4CCOCC4)ncnc3c2c1	0%	-4%	-24%	-11	3%	20µM*
COc1cc(/C=C(/C#N)C(=O)c2c(Cl)cccc2Cl)cc(OC)c1O	/	/	/	15	/	/
CCC(CC)C(=O)Nc1c2c(nn1-c1ccc(OC)cc1)CS(=O)C2 (stereo not given)	3%	1%	-44%	1	-4%	2%
CC(C)CN(CC(C)C)C(=O)CC(c1ccccc1)c1ccccc1	/	/	/	-1	/	/
CC(C)c1ccc(C(C)NC(=O)c2cccc(N(C)C)c2)cc1 (stereo not given)	/	/	/	8	/	/
COc1ccccc1/C=C(\C#N)C(=O)Nc1cccc(C(F)(F)F)c1	/	/	/	9	/	/
COCc1cc(=O)n2[nH]c(C)cc2n1	0%	3%	-16%	-2	-1%	18µM*
O=C(NCc1cccnc1)C1CCN(C(=O)c2ccc(Cl)cc2Cl)CC1	10%	3%	-15%	-1	3%	0%
CCn1nc(C(=O)Nc2ccncc2)c2ccccc2c1=O	/	/	/	7	/	/
CCC(Oc1ccccc1F)C(=O)NCc1csc(-c2ccc(C)cc2)n1 (stereo not given)	/	/	/	0	/	/
CCOc1ccccc1NC(=O)CC1Nc2ccccc2NC1=O (stereo not given)	5%	35%	13%	3	7%	25µM*
Cc1cc(N)n2nc(-c3ccccc3)cc2n1	7%	4%	-27%	-1	6%	28µM*
O=C(O)C(=Cc1cccc([N+](=O)[O-])c1)c1ccc(Cl)cc1	-3%	-2%	-4%	-11	/	25µM*
CN1CCc2c(sc(N)c2C(N)=O)C1	10%	148%	-9%	13	-4%	20µM*
CCOc1ccc(-c2nc(C#N)c(N3CCN(CC)CC3)o2)cc1	2%	3%	-19%	1	-6%	10µM*
COc1cccc2sc(Nc3nnc(-c4ccccc4Cl)o3)nc12	1%	146%	-2%	-11	19%	?
CCCCNC(=O)c1cccc2c(=O)c(C)c(-c3ccccc3)oc12	1%	-1%	2%	-9	8%	28µM*
COc1ccc(-c2csc(N3N=C(C)CC3c3cccc(OC)c3OC)n2)cc1 (stereo not given)	/	/	/	2	/	/
COc1ccc(OC)c(/C=C/C(=O)N(C)CC(=O)Nc2cc(C)ccc2C)c1	5%	i	-17%	0	4%	1%
Cc1ccc(C)c(NC(=S)Nc2cccnc2)c1	-6%	7%	7%	-4	0%[9.22 µM]	25µM*
CC1CCN(C2CCN(S(=O)(=O)c3ccc(F)cc3)CC2)CC1	-6%	1%	7%	?	9%	-6%
SMILES	mIDH1 inhibitor	ASM inhibitor	RGS4 inhibitor	LDHA inh	Mito fusion yeast	ClpP mod
O=C(Nc1ccc(F)c(Cl)c1)Nc1nnc([C@H]2C[C@H](O)[C@@H](CO)O2)s1	/	/	/	-48*	/	-8%
O=C(c1ccccc1)C1CCN(C(=O)c2ccc(C(F)(F)F)nc2)CC1	/	/	/	-15	/	/
Cc1ccc(NC(=O)CSc2nnc(C)c(=O)n2N)c(C)c1	1%	0%	-8%	-37*	0%	-1%
CN(C)C(=O)c1c(-c2ccccc2)oc2ccc(O)cc12	2%	61%	-13%	1	7%	20µM*
O=C(O)CCC(NC(=O)Cc1ccc2ccccc2c1)C(=O)O (stereo not given)	/	/	/	4	/	/
O=C(Cn1c(=O)n(-c2ccccc2)c(=O)c2sccc21)NC1CCc2ccccc21 (stereo not given)	/	/	/	-14	/	/
CCOc1ccc(C(=O)Nc2ccc(N3CCN(C)CC3)cc2)cc1Br	3%	-4%	-15%	-4	-5%	18µM*
Cc1cccc(-c2nc(C#N)c(N3CCCCC3)o2)c1	-8%	-2%	10%	-3	-10%	3%
Cc1cccc(OC(=O)c2cc(-c3ccc4c(c3)OCCO4)on2)c1	4%	/	11%	-1	/	25µM*
CCOC(=O)COc1ccc2c(CC)cc(=O)oc2c1C	/	/	/	0	/	/
COc1ccc(OC)c(NC(=O)Cc2c(C)c3c(OC)cc(C)cc3oc2=O)c1	/	/	/	0	/	/
Cn1c(=O)c2c(nc(N3CCN(c4ccccc4)CC3)n2Cc2ccccc2Cl)n(C)c1=O	/	/	/	14	/	/
COc1ccccc1-n1[nH]c(C)c(Cc2cccc(Cl)c2)c1=O	/	/	/	6	/	/
C=CCNc1nc(NCCOC)c2sc(-c3ccccc3)cc2n1	/	/	/	-5	/	-23%
Cc1ccc2[nH]c(=O)c(CN(CCc3ccccc3)C(c3nnnn3Cc3ccco3)C(C)C)cc2c1 (stereo not given)	-15%	-3%	?	-5	27%	/
Cn1c(=O)c(Oc2ccc(Cl)cc2)c(O)c2ccccc21	19%	-5%	-15%	-1	10µM*	?
CCOC(=O)c1c(NC(=O)c2nn(CC)cc2Br)sc2c1CCCCC2	2%	8%	-44%	-1	9%	28µM*
CCC(NC(=O)c1ccccc1O)c1ccccc1 (stereo not given)	2%	0%	-7%	10	?	32µM*
O=C(NCc1ccccc1)c1ccc(-c2ccc(F)cc2)o1	0%	-1%	-29%	0	20%	28µM*
CCCOc1ccccc1C1C(C(=O)OC)=CN(C(C)C)C=C1C(=O)OC	-4%	i	7%	-3	19%	16µM*
O=C(Cc1cccc(F)c1)Nc1c(NC2CCCCC2)c2ccccc2oc1=O	/	/	/	6	/	/
COc1cc2nc(Nc3cccc(F)c3)nc(N)c2cc1OC	0%	-2%	27%	-2	-3%	32µM*!
CCN1CCN(c2ccc(S(=O)(=O)N3CCCCC3)cc2NC(=O)c2cc3ccccc3o2)CC1	-7%	2%	14%	-9	3%	16µM*
